# Records with an inconclusive call do not appear. A call without a number means that no potency is given here. Activity calls are given as the source filed them. Unless noted, calls follow the shape of the full dose curve.
# Tests used:
# [1] = Cytotoxicity counterscreen for inhibitors of SARS-CoV-2 cell entry (AID 1645845); conditions: outcome: dose series up to 57.1 µM unless noted; also: nearly all actives have a fitted effect of over 50% in size; also: potency is read from the fitted curve at half-maximal effect
# Outline: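 48 h compound treatment (after 1 h preincubation), HEK293-ACE2 cells, 37 C/5% CO2; ATP luminescence endpoint; normalized to cell wells and media blanks.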
# [2] = Primary qHTS to identify inhibitors of SARS-CoV-2 cell entry (AID 1645846); conditions: SARS-CoV-2 pseudovirus cell entry assay, luminescence; activity change, negative = inhibition: at 57.1 µM (top of the series) unless noted; also: nearly all actives have a fitted effect of over 45% in size
# Outline: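 Data are normalized to wells receiving SARS-CoV-2-S pseudoparticles and those given bald particles. Entry signal was luciferase luminescence in stable hACE2 Expi293F cells, 48 hr post-infection, after 1 hr compound pretreatment.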
# [3] = biological target: Nuclear receptor subfamily 1 group I member 3 (Homo sapiens) (UniProt Q14994); experiment: Primary qHTS for antagonist of constitutive androstane receptor (CAR) against the NCATS DSHEA and TCM libraries (AID 1794836; active = well fitted curve in the direction sought with a large enough effect; an effect the other way counts as inactive or inconclusive;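 also: HepG2 cells stably expressing hCAR with CYP2B6 luciferase reporter stimulated by CITCO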)
# Sequence of Nuclear receptor subfamily 1 group I member 3 (Homo sapiens) (Q14994 whole entry, looked up): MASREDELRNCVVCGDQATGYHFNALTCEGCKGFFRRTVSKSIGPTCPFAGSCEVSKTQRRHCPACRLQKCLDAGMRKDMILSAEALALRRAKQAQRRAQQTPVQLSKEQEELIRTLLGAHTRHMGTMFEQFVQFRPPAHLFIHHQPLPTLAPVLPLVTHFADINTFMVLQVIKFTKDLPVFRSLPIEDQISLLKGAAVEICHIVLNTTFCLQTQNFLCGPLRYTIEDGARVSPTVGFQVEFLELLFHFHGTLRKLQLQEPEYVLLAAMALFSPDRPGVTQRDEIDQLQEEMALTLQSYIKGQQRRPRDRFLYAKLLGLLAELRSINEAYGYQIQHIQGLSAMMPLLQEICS
# Outline: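 Antagonist mode: CAR reporter luminescence (ONE-Glo) in HepG2-CYP2B6-hCAR cells stimulated with 48 uM CITCO (final) over 24 h at 37 C, compounds titrated; viability read first by CellTiter-Fluor fluorescence.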
# [4] = Validation screen for inhibitors of Lassa infection (AID 463096)
# [5] = KB-8-5-11 P-gp reporter qHTS against the NCATS DSHEA and TCM libraries (AID 1919977; active = well fitted curve in the direction sought with a large enough effect; an effect the other way counts as inactive or inconclusive)
# Outline: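 Cells were seeded, allowed ~4 h to attach, dosed by pin tool (substance titrations), incubated ~72 h at 37C, then lysed with CellTiter-Glo for 30 min at room temperature before luminescence reading.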
# [6] = qHTS profiling of the MIPE4 collection as inhibitors of Plasmodium falciparum (3D7) proliferation (AID 743344; call rule not given here); conditions: P. falciparum 3D7 in erythrocytes, SYBR Green DNA fluorescence, 72 h; at 28.5 µM (top of the series)
# Outline: (§1)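 Erythrocytes infected with P. falciparum (0.3% parasitemia, 2.5% hematocrit) incubated with compounds 72 h at 37 C, 5% CO2. Lysis with saponin/Triton buffer containing SYBR Green I, overnight at room temperature in the dark; DNA fluorescence (485/535 nm) normalised to 0.29 uM artemisinin and DMSO.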
# [7] = qHTS profiling of the MIPE4 collection as inhibitors of Plasmodium falciparum (DD2) proliferation (AID 743345; call rule not given here); conditions: P. falciparum Dd2 in erythrocytes, SYBR Green DNA, 72 h; at 28.5 µM (top of the series)
# Outline: as §1
# [8] = qHTS profiling of the MIPE4 collection as inhibitors of Plasmodium falciparum (DD2) proliferation (Rep 2) (AID 743346; call rule not given here); conditions: P. falciparum Dd2 in erythrocytes, SYBR Green DNA, 72 h; at 28.5 µM (top of the series)
# Outline: as §1
# [9] = qHTS profiling of the MIPE4 collection as inhibitors of Plasmodium falciparum (HB3) proliferation (AID 743347; call rule not given here); conditions: P. falciparum HB3 in erythrocytes, SYBR Green DNA, 72 h; at 28.5 µM (top of the series)
# Outline: as §1
# [10] = VSVG counterscreen qHTS to identify inhibitors of SARS-CoV-2 cell entry (AID 1645847); also: nearly all actives have a fitted effect of over 65% in size; also: potency is read from the fitted curve at half-maximal effect
# Outline: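 Counterscreen using VSV-G (not spike) pseudotyped MLV particles on ACE2-expressing Expi293F cells after 1 h compound preincubation; infection ran 48 h at 37 °C. Data normalized to VSV-G PP and bald-PP wells.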
# [11] = Primary qHTS for inhibitors of nuclear receptor binding SET domain protein 2 (NSD2) in an isogenic RCH-ACV NSD2 p.E1099K mutant (9B) (AID 1645876; active = well fitted curve in the direction sought with a large enough effect; an effect the other way counts as inactive or inconclusive; also: nearly all actives have a fitted effect of over 70% in size; also: potency is read from the fitted curve at half-maximal effect)
# [12] = Primary qHTS for inhibitors of nuclear receptor binding SET domain protein 2 (NSD2) in an RCH-ACV wild type WT cells (2C) (AID 1645877; active = well fitted curve in the direction sought with a large enough effect; an effect the other way counts as inactive or inconclusive; also: nearly all actives have a fitted effect of over 70% in size; also: potency is read from the fitted curve at half-maximal effect)
# [13] = biological target: Alpha-galactosidase (Coffea arabica) (UniProt Q42656); experiment: Counterscreen for Glucocerebrosidase Inhibitors: qHTS Assay for Coffee Bean alpha-Galactosidase at pH 5.9 (AID 998; active = well fitted curve in the direction sought with a large enough effect; an effect the other way counts as inactive or inconclusive)
# Sequence of Alpha-galactosidase (Coffea arabica) (Q42656 whole entry, looked up): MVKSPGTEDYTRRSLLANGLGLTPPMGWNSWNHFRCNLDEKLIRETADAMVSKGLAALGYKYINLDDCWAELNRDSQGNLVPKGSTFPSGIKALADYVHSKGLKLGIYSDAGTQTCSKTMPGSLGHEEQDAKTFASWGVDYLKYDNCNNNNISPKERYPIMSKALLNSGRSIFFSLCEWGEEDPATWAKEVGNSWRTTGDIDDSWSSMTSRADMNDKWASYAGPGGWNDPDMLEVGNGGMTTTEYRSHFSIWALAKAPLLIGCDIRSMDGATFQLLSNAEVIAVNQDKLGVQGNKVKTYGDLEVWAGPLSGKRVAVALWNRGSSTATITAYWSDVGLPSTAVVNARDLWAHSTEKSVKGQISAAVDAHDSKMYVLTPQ
# Outline: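 Compounds were titrated from 0.7 nM to 77 uM against green coffee bean alpha-galactosidase (2 nM) using 80 uM fluorogenic 4-methylumbelliferyl substrate. After 20 min at room temperature, reactions were stopped at pH 10 and read by fluorescence.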
# [14] = biological target: Glutathione peroxidase 1 (Homo sapiens) (UniProt P07203); experiment: Primary qHTS Assay for Inhibitors of Recombinant Selenoprotein Glutathione Peroxidase 1 (GPX1) (AID 1845191; active = well fitted curve in the direction sought with a large enough effect; an effect the other way counts as inactive or inconclusive; also: nearly all actives have a fitted effect of over 65% in size)
# Sequence of Glutathione peroxidase 1 (Homo sapiens) (P07203 whole entry, looked up): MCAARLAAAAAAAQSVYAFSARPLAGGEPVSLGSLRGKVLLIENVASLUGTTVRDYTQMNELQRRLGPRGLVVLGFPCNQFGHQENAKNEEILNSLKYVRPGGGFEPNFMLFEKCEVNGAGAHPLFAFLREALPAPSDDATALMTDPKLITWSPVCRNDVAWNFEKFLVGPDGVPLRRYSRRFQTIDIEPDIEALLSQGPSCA
# Outline: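 10 nM GPX1 + cpd, 30 min RT; start w/ 1 mM GSH, 0.5 mM cumene hydroperoxide, 0.5 mM NADPH, 100 nM GR, 0.01% BSA; buffer 50 mM Tris-HCl pH 7.5, 2 mM EDTA, 150 mM NaCl; Fl 340/450, 0 & 15 min.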
# [15] = biological target: Phospholipid hydroperoxide glutathione peroxidase GPX4 (Homo sapiens) (UniProt P36969); experiment: Primary qHTS Assay for Inhibitors of Recombinant Selenoprotein Glutathione Peroxidase 4 (GPX4) (AID 1845192; active = well fitted curve in the direction sought with a large enough effect; an effect the other way counts as inactive or inconclusive; also: nearly all actives have a fitted effect of over 65% in size)
# Sequence of Phospholipid hydroperoxide glutathione peroxidase GPX4 (Homo sapiens) (P36969 whole entry, looked up): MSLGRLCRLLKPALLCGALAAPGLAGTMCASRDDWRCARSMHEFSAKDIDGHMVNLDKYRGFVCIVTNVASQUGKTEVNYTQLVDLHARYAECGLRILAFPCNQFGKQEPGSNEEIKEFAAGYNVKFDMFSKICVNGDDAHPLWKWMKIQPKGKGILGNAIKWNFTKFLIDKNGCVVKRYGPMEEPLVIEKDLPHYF
# Outline: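 NADPH consumption, followed by fluorescence at 340/450 nm between 0 and 15 min, reports GPX4 activity via coupled glutathione reductase (100 nM). Enzyme 200 nM was pre-exposed to compound 30 min; 0.5 mM cumene hydroperoxide and 1 mM GSH served as substrates.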
# [16] = qHTS drug screen for cell cycle checkpoint inhibitors in PARPi-resistant BRCA-mutant ovarian cancer cell lines. (AID 1963452); conditions: PEO1/OlaR viability, CellTiter-Glo luminescence, 96 h, stronger effect = lower value
# Outline: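 PEO1, PEO4 and PEO1/OlaR ovarian cancer cells, 600 per well, exposed 96 h at 37C to a dilution series. Viability read by CellTiter-Glo luminescence, normalized to DMSO and empty wells; activity summarized as Z-AUC.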
# [17] = MultiTox-Fluor Cytotoxicity Assay - LYMP1-002 - Dead Cells (AID 960; active = well fitted curve in the direction sought with a large enough effect; an effect the other way counts as inactive or inconclusive; also: potency is read from the fitted curve at half-maximal effect; nearly all actives have a fitted effect of over 60% in size)
# Outline: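 Acute cytotoxicity in a human lymphoblastoid line is scored as rising dead-cell protease signal after 16 hr exposure at 37 C, measured fluorometrically (485/520).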
compound,measurement,setting,value
C[C@H]1[C@H](C)CC[C@]2(C(=O)O)CC[C@]3(C)C(=CC[C@@H]4[C@@]5(C)CC[C@H](O)C(C)(C)[C@@H]5CC[C@]43C)[C@H]12,Potency,[1],inactive
same,"activity change, negative = inhibition",[2],0.662%
same,Potency,[3],inactive
C[C@H]1CC2[C@@H]3CCC4=CC(=O)C=C[C@]4(C)[C@@]3(F)[C@@H](O)C[C@]2(C)[C@@]1(O)C(=O)CO (some centres undefined),Potency,[4],inactive
same,Potency,[1],inactive
same,Potency,[2],inactive
CC[C@H](CC[C@@H](C)[C@H]1CC[C@H]2[C@@H]3CC=C4C[C@@H](O)CC[C@]4(C)[C@H]3CC[C@]12C)C(C)C,Potency,[1],inactive
same,Potency,[3],inactive
same,Potency,[5],inactive
OCCn1cc(-c2ccc3c(c2)CC/C3=N\O)c(-c2ccncc2)n1,Potency,[1],inactive
same,Potency,[2],inactive
CN1CCN(c2ncc(-c3cc(Cl)cc(Cl)c3Cl)c(N)n2)CC1,"parasite growth, % of DMSO control",[6],53.8%
same,"parasite growth remaining, % of DMSO control (lower = more inhibition)",[7],75.6%
same,"parasite growth, % of control (lower = inhibition)",[8],39.8%
same,"growth, % of control",[9],81.9%
same,Potency,[1],inactive
C=CC(=O)N[C@H]1CN(c2nc(Nc3cn(C)nc3OC)c3ncn(C)c3n2)C[C@@H]1F,Potency,[1],inactive
same,Potency,[10],inactive
C[C@@H]1O[C@@H](O[C@@H]2\C=C/C=C\C=C/C=C\C[C@H](C)OC(=O)/C=C\[C@H]3O[C@@H]3C[C@H](O)C[C@]3(O)C[C@@H](O)[C@@H](C(=O)O)[C@H](C2)O3)[C@H](O)[C@H](N)[C@@H]1O,Potency,[1],inactive
same,"activity change, negative = inhibition",[2],-17.3%
COc1cc([C@@H](CC(=O)O)c2ccc(C)c(CN3C[C@@H](C)Oc4ccccc4S3(=O)=O)c2)cc2nnn(C)c12,Potency,[1],inactive
same,"activity change, negative = inhibition",[2],2.13%
Cc1sc2c(c1C)C(c1ccc(Cl)cc1)=NC(CC(N)=O)c1nnc(C)n1-2 (centres undefined),Potency,[1],inactive
same,"activity change, negative = inhibition",[2],-23.3%
same,Potency,[11],0.105 µM (active)
same,Potency,[12],0.132 µM (active)
O=c1[nH]c([C@@H]2CCCN2)nc2c1oc1ccc(Cl)cc12,Potency,[1],inactive
same,Potency,[10],7.64 µM (active)
CC1=C(/C=C/C(C)=C/C=C/C(C)=C/C=C/C=C(C)/C=C/C=C(C)/C=C/C2=C(C)CCCC2(C)C)C(C)(C)CCC1,Potency,[1],inactive
same,"activity change, negative = inhibition",[2],-16.6%
same,Potency,[3],inactive
same,Potency,[5],inactive
C[C@@]1(c2ncncc2F)NC(=O)c2cc(-c3cn[nH]c3)ccc21,Potency,[1],inactive
same,Potency,[10],4.82 µM (active)
COc1ccccc1C(=O)Nc1cc2c(cc1N1CCNC[C@H]1C)n(C)c(=O)n2C,Potency,[1],inactive
same,"activity change, negative = inhibition",[2],-55.2%
CN(CCO)C1CCN(c2ccc(Nc3ncc4c5ccnc(F)c5n(C5CCCC5)c4n3)nc2)CC1,Potency,[1],inactive
same,"activity change, negative = inhibition",[2],-15.6% [at 27.1 µM]
CC(C)=CCC/C(C)=C/CC/C(C)=C/CSc1ccccc1C(=O)O,outcome,[13],inactive
same,Potency,[4],inactive
same,Potency,[1],inactive
same,"activity change, negative = inhibition",[2],-15.6%
O=C(c1ccc(Nc2nc(C3CC3)cn3c(-c4cn[nH]c4)cnc23)c(F)c1)N1CCOCC1,Potency,[1],inactive
same,"activity change, negative = inhibition",[2],-58.9%
same,Potency,[10],8.57 µM (active)
CC1(C)CC(O)CC(C)(C)N1O,Potency,[1],inactive
same,"activity change, negative = inhibition",[2],-11.7%
same,Potency,[11],inactive
same,Potency,[12],inactive
same,Potency,[14],inactive
same,Potency,[15],inactive
same,Z-AUC,[16],0.107 (inactive)
same,Z-AUC,[16]; measured here: PEO1 parental Z-AUC,0.652
same,Z-AUC,[16]; measured here: PEO4 Z-AUC,0.604
CC[C@@]1(O)C(=O)OCc2c1cc1n(c2=O)Cc2c-1nc1ccccc1c2CCNC(C)C,"activity change, negative = cytotoxicity",[1],-47.2% [at 5.25 µM] (inactive)
same,"activity change, negative = inhibition",[2],-96.8% [at 5.25 µM]
same,Potency,[10],0.0061 µM (active)
CON(C)C(=O)N1N=C(c2cc(F)ccc2F)S[C@@]1(CCCN)c1ccccc1,Potency,[1],inactive
same,"activity change, negative = inhibition",[2],-86.6%
same,Potency,[10],0.0241 µM (active)
CCc1ccc(N(CC(C)C)S(=O)(=O)c2ccc(OCC3CCOCC3)c(CO)c2)cc1,Potency,[1],inactive
same,Potency,[10],24.1 µM (active)
C[C@H](Nc1ncnc2nc[nH]c12)c1cc2ccc(F)cc2nc1-c1ccccn1,Potency,[1],inactive
same,"activity change, negative = inhibition",[2],-9.43%
C=C1C[C@H]2C=Nc3cc(OCCCOc4cc5c(cc4OC)C(=O)N4CC(=C)C[C@H]4C=N5)c(OC)cc3C(=O)N2C1,Potency,[1],inactive
same,"activity change, negative = inhibition",[2],-62%
same,Potency,[10],0.0014 µM (active)
COc1cc(/C=C/C(=O)CC(=O)/C=C/c2ccc(O)c(OC)c2)ccc1O,Potency,[17],31.6 µM (active)
same,Potency,[1],31.6 µM (active)
